Measured values from the supplement of paper PMC8728848.
Only a selection was taken, and the strongest signals are over-represented in it overall.

Columns and labels:
Assay in all cases: glycan array binding signal (z-score within array); higher = stronger binding
Conditions in all cases: glycan notation: IUPAC condensed, linker removed
[1] = molecular target: Fuc(a1-2)Gal(b1-4)GlcNAc(b1-2)Man(a1-3)[Fuc(a1-2)Gal(b1-4)GlcNAc(b1-2)Man(a1-6)]Man(b1-4)GlcNAc(b1-4)GlcNAc
In short: (§1)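 Glycan array data were curated from 3228 arrays in the Consortium for Functional Glycomics database and kept only where the protein sequence was available. Glycan names were converted to IUPAC-condensed notation, and columns mapping to the same glycan were averaged. The binding signal is a within-array Z-score, averaged across arrays of the same protein sequence at different concentrations or buffers and across linkers. Negative Z-scores can be read as non-binding.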

[2] = molecular target: Fuc(a1-2)Gal(b1-4)[Fuc(a1-3)]GlcNAc(b1-2)Man(a1-3)[Fuc(a1-2)Gal(b1-4)[Fuc(a1-3)]GlcNAc(b1-2)Man(a1-6)]Man(b1-4)GlcNAc(b1-4)[Fuc(a1-6)]GlcNAc
In short: as §1

[3] = molecular target: Fuc(a1-2)Gal(b1-4)[Fuc(a1-3)]GlcNAc(b1-3)GalNAc
In short: as §1

[4] = molecular target: Fuc(a1-2)Gal3S(b1-4)GlcNAc
In short: as §1

Fuc(a1-2)Gal6S(b1-4)Glc = molecular target: Fuc(a1-2)Gal6S(b1-4)Glc
In short: as §1

[5] = molecular target: Fuc(a1-2)[GalNAc(a1-3)]Gal(b1-4)GlcNAc(b1-2)Man(a1-3)[Fuc(a1-2)[GalNAc(a1-3)]Gal(b1-4)GlcNAc(b1-2)Man(a1-6)]Man(b1-4)GlcNAc(b1-4)[Fuc(a1-6)]GlcNAc
In short: as §1

[6] = molecular target: Fuc(a1-3)[Gal(b1-4)]GlcNAc(b1-2)Man(a1-3)[Fuc(a1-3)[Gal(b1-4)]GlcNAc(b1-2)Man(a1-6)]Man(b1-4)GlcNAc(b1-4)[Fuc(a1-6)]GlcNAc
In short: as §1

Gal(a1-3)Gal(b1-4)GlcNAc = molecular target: Gal(a1-3)Gal(b1-4)GlcNAc
In short: as §1

[7] = molecular target: Gal(a1-3)Gal(b1-4)GlcNAc(b1-2)Man(a1-3)[Gal(a1-3)Gal(b1-4)GlcNAc(b1-2)Man(a1-6)]Man(b1-4)GlcNAc(b1-4)GlcNAc
In short: as §1

[8] = molecular target: Gal(a1-4)Gal(b1-3)GlcNAc(b1-2)Man(a1-3)[Gal(a1-4)Gal(b1-3)GlcNAc(b1-2)Man(a1-6)]Man(b1-4)GlcNAc(b1-4)GlcNAc
In short: as §1

[9] = molecular target: Gal(a1-4)Gal(b1-4)GlcNAc(b1-2)Man(a1-3)[Gal(a1-4)Gal(b1-4)GlcNAc(b1-2)Man(a1-6)]Man(b1-4)GlcNAc(b1-4)GlcNAc
In short: as §1

Gal(b1-3)Gal(b1-4)GlcNAc = molecular target: Gal(b1-3)Gal(b1-4)GlcNAc
In short: as §1

[10] = molecular target: Gal(b1-3)GalNAc(b1-3)Gal(a1-4)Gal(b1-4)Glc
In short: as §1

Gal(b1-3)GlcNAc(b1-2)Man = molecular target: Gal(b1-3)GlcNAc(b1-2)Man
In short: as §1

[11] = molecular target: Gal(b1-3)GlcNAc(b1-2)Man(a1-3)[Gal(b1-3)GlcNAc(b1-2)Man(a1-6)]Man(b1-4)GlcNAc(b1-4)GlcNAc
In short: as §1

[12] = molecular target: Gal(b1-3)[Fuc(a1-4)]GlcNAc(b1-2)Man(a1-3)[Gal(b1-3)[Fuc(a1-4)]GlcNAc(b1-2)Man(a1-6)]Man(b1-4)GlcNAc(b1-4)[Fuc(a1-6)]GlcNAc
In short: as §1

[13] = molecular target: Gal(b1-4)GalNAc(a1-3)[Fuc(a1-2)]Gal(b1-4)GlcNAc
In short: as §1

[14] = molecular target: Gal(b1-4)GlcNAc(b1-2)Man(a1-3)Man(b1-4)GlcNAc(b1-4)GlcNAc
In short: as §1

[15] = molecular target: Gal(b1-4)GlcNAc(b1-2)Man(a1-3)[Gal(b1-4)GlcNAc(b1-2)Man(a1-6)]Man(b1-4)GlcNAc(b1-4)[Fuc(a1-6)]GlcNAc
In short: as §1

[16] = molecular target: Gal(b1-4)GlcNAc(b1-2)Man(a1-6)[GlcNAc(b1-2)Man(a1-3)]Man(b1-4)GlcNAc(b1-4)GlcNAc
In short: as §1

[17] = molecular target: Gal(b1-4)GlcNAc(b1-2)[Gal(b1-4)GlcNAc(b1-6)]Man(a1-6)[Gal(b1-4)GlcNAc(b1-2)Man(a1-3)]Man(b1-4)GlcNAc(b1-4)GlcNAc
In short: as §1

[18] = molecular target: Gal(b1-4)GlcNAc(b1-3)Gal(b1-4)GlcNAc(b1-2)Man(a1-3)[Gal(b1-4)GlcNAc(b1-3)Gal(b1-4)GlcNAc(b1-2)Man(a1-6)]Man(b1-4)GlcNAc(b1-4)[Fuc(a1-6)]GlcNAc
In short: as §1

[19] = molecular target: Gal(b1-4)GlcNAc(b1-3)Gal(b1-4)GlcNAc(b1-2)[Gal(b1-4)GlcNAc(b1-3)Gal(b1-4)GlcNAc(b1-6)]Man(a1-6)[Gal(b1-4)GlcNAc(b1-3)Gal(b1-4)GlcNAc(b1-2)Man(a1-3)]Man(b1-4)GlcNAc(b1-4)GlcNAc
In short: as §1

[20] = molecular target: Gal(b1-4)GlcNAc(b1-3)Gal(b1-4)GlcNAc(b1-3)Gal(b1-4)GlcNAc(b1-3)Gal(b1-4)GlcNAc(b1-2)Man(a1-3)[Gal(b1-4)GlcNAc(b1-3)Gal(b1-4)GlcNAc(b1-3)Gal(b1-4)GlcNAc(b1-3)Gal(b1-4)GlcNAc(b1-2)Man(a1-6)]Man(b1-4)GlcNAc(b1-4)[Fuc(a1-6)]GlcNAc
In short: as §1

B1: PX9961T-pdi-555-33-555 (Parabacteroides distasonis) (protein)
chain: FDEETAFQSPTLVYVNTVASLYNNMFKIMGNDRHVYDLNTFSSDEAMLPCRIGDWEDGGLWQNIFLHRWGTMNDLTKNSWDFLYEQIGKCNQSVDKLQAFAEEQPDVEYFKVYLEEVRAVRAFFYYELLDLFARVPLVTSSTTPMSEVKQSERSVVFNFVRSELEEALPYLSDNRSNQKGEYYGRITKPVAYMILAKLALNAEVYADDNWTDGNRPAGKNIKFTVDGKEMNAWEATIAYVDKLEALGYKLQGNFSENFAVANETSVENIFTVPMDPVAYPDAKDYNLVRTRHYDHATAYGQSGWNGSCATVKAMNVFKFGTADEDPRCKLTYFTGEVTGPDGKTIYTEWDGQKVPLKYEPNAPKVYMDASDGLLVKTAGARMAKYEFDQNAQDGGNLHGNDCVIFRFADALLMKAEAKIRLGQNGDDEVNQVRNRVGAKPLQNVTLDTLLDERMLELAWEGVRRQDLIRFGKFTEATVDRYVGVKHFASSLDYQEDKTGYTTVFSIYADILSLNPNLTQNPGY
glycan array binding signal (z-score) [1]: 1.91 | glycan array binding signal (z-score) [2]: 0.323 | glycan array binding signal (z-score) [3]: -0.359 | glycan array binding signal (z-score) [4]: -0.354 | glycan array binding signal (z-score) (Fuc(a1-2)Gal6S(b1-4)Glc): -0.589 | glycan array binding signal (z-score) [5]: 2.12 | glycan array binding signal (z-score) [6]: -0.637 | glycan array binding signal (z-score) (Gal(a1-3)Gal(b1-4)GlcNAc): 0.037 | glycan array binding signal (z-score) [7]: 0.963 | glycan array binding signal (z-score) [8]: 2.7 | glycan array binding signal (z-score) [9]: 1.51 | glycan array binding signal (z-score) (Gal(b1-3)Gal(b1-4)GlcNAc): -0.663 | glycan array binding signal (z-score) [10]: -0.576 | glycan array binding signal (z-score) (Gal(b1-3)GlcNAc(b1-2)Man): 0.661 | glycan array binding signal (z-score) [11]: -0.248 | glycan array binding signal (z-score) [12]: -0.151 | glycan array binding signal (z-score) [13]: -0.527 | glycan array binding signal (z-score) [14]: -0.441 | glycan array binding signal (z-score) [15]: 0.171 | glycan array binding signal (z-score) [16]: -0.306 | glycan array binding signal (z-score) [17]: -0.161 | glycan array binding signal (z-score) [18]: 0.672 | glycan array binding signal (z-score) [19]: 1.53 | glycan array binding signal (z-score) [20]: 0.109
